Rows were chosen to be rich in hits. Some 4.8% of all compounds tested hit in one or more screens of this group.
MPTP inh – mitochondrial permeability transition pore inhibitors, primary screen, biochemical, isolated mouse mitochondria, absorbance; Ca2+ swelling absorbance, 30 min; inhibition, % at 10 µM; hit rate 1.4% among 360,000;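 active means inhibition of 50% or more, scaled per plate between neutral and stimulator controls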
Beta apoptosis – inhibitors of cytokine-induced beta cell apoptosis, primary screen, luminescence. INS-1E cytokine-induced death, ATP luminescence, 48 h; percent of positive-control rescue, neutral wells zero. hit rate 0.8% among 300,000. protection from apoptosis, % (concentration not given with the values). AID 435005, 2010;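 active means Every replicate reaches about 75%, or at least half do and their mean reaches it too, limit read from the data; inconclusive means At least half of replicates reach the limit but their mean does not; inactive means Under half of replicates reach the limit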;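 further: higher means more ATP so stronger rescue from cytokine killing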
Calb FLC – C. albicans growth inhibition with fluconazole, primary screen, CaCi-2 strain, Alamar Blue fluorescence; AID 1979, 2009; hit rate 0.57% among 300,000; growth inhibition, % (no concentration beside the values); C. albicans CaCi-2 (fluconazole-resistant clinical isolate) + fluconazole, 48 h;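 active means growth inhibition above about 58% in most replicates, limit read from the data, passing the limit was not always enough; inconclusive means exactly half the replicates above a set limit; inactive means most replicates below a set limit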;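 further: all wells also contain fluconazole at 8 µg/ml as a sub-toxic cotreatment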
Mdm2 MdmX PPI – inhibitors of human Mdm2-MdmX association, primary screen, cell-based, luminescence, split luciferase, SaOS-2, uHTS; AID 485346, 2010; hit rate 3% among 330,000; SaOS-2 split-luciferase Mdm2/MdmX complementation; Protein Mdm4 (Homo sapiens) + E3 ubiquitin-protein ligase Mdm2 (Homo sapiens), …; inhibition, % at 8 µM;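 active means inhibition of at least 50% at 8 µM in the primary screen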
Target sequence (O15151 whole entry, looked up): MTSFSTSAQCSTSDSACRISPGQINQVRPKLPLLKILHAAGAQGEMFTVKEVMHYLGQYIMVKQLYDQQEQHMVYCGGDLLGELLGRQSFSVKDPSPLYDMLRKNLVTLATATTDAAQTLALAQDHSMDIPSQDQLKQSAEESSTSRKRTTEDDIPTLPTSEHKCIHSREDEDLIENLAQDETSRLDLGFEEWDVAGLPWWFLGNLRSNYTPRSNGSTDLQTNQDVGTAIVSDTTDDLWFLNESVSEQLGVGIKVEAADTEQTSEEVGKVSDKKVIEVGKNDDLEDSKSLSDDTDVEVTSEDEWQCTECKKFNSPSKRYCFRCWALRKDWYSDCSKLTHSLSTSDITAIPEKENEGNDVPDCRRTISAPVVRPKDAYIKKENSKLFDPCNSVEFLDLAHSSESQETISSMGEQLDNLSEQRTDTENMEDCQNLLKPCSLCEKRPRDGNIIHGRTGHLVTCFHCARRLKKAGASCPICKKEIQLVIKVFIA
Target sequence (Q00987 whole entry, looked up): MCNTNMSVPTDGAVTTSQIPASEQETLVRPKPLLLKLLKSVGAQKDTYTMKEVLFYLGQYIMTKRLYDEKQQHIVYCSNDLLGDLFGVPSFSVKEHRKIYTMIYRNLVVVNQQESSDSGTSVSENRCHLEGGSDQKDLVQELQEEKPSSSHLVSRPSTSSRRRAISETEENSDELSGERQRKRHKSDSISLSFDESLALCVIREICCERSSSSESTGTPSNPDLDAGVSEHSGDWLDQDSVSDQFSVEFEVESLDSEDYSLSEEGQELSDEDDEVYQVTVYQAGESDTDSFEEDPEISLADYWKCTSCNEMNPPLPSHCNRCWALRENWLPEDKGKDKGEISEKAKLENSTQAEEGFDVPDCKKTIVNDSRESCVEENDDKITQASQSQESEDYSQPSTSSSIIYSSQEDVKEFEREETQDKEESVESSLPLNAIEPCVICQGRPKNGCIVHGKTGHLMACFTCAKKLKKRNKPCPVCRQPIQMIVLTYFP
CSC inhib – cancer stem cell viability inhibitors, primary screen, luminescence; cancer stem cell-like cells viability; inhibition, % at 7.5 µM; hit rate 1.1% among 300,000; in the data active means inhibition above about 75%; inconclusive means no clear call, values can overlap the other calls; tested in HMLE shEcad cells
MPTP counter – fluorescence retest of MPTP screen hits in isolated mitochondria, single concentration. shares compounds with MPTP inh. membrane potential, Rhodamine 123 fluorescence. inhibition, % at 10 µM. hit rate 78% among 5,000. AID 624504, 2012; in the data active means inhibition above about 22%
MPTP abs DR – mitochondrial permeability transition pore inhibitors, dose response, biochemical, absorbance, uHTS hits; shares compounds with MPTP inh; isolated mitochondria swelling; IC50, µM; hit rate 58% among 780; AID 651561, 2012; in the data active means IC50 below about 20 µM
MPTP counter DR – fluorescent counter-screen in isolated mitochondria, dose response, counter-screen for MPTP inhibitor project, biochemical, fluorescence, uHTS hits; shares compounds with MPTP inh; isolated mitochondria counterscreen, fluorescence read-out; IC50, µM; hit rate 49% among 780; AID 651564, 2012; in the data active means IC50 below about 80 µM
Of the large screens only hits and unclear results are named; the others gave an inactive call (follow-up assays come after a bar, where shown).

CCc1nc2ccc(C(=O)NCCCN3CCCC3=O)cn2c1N(C)C(=O)C1CCCCC1	none (no result: Beta apoptosis, Calb FLC, Mdm2 MdmX PPI, CSC inhib)
COc1ccc(/C=C/C2=CC(C)(C)NC(=S)N2)cc1OC	none
CN(Cc1ccc(OCC(O)CN2CCCCC2)cc1)Cc1ccnc2ccccc12 (stereo not given)	MPTP inh 95 (no result: Beta apoptosis, Mdm2 MdmX PPI, CSC inhib) | MPTP counter 106
COC(=O)c1sc(NC(=O)c2ccc([N+](=O)[O-])o2)c(C#N)c1C	MPTP inh 92 (no result: CSC inhib) | MPTP counter 81
Oc1ccccc1C1=NC(c2ccccc2)NC(c2ccccc2)C1 (stereo not given)	none (no result: Beta apoptosis, Calb FLC, Mdm2 MdmX PPI, CSC inhib)
Cc1cc(C(=O)CSc2nc3ccccc3[nH]2)c(C)n1Cc1ccco1	MPTP inh 86 | MPTP counter 83
O=C(NC(=S)Nc1ccc(NC(=O)c2ccco2)cc1)c1ccccc1	none
CC(=O)c1c(C)[nH]c(C(=O)N2CCc3ccccc32)c1C	none (no result: Calb FLC, CSC inhib)
CC(C)Cn1cnc2c(Sc3c([N+](=O)[O-])ncn3C)nc(N)nc21	none (no result: Beta apoptosis, Calb FLC, Mdm2 MdmX PPI, CSC inhib)
Cc1cc(C)n(CCNC(=O)[C@H]2O[C@@H](n3ccc(N)nc3=O)[C@H](O)[C@@H]2O)n1	none (no result: Beta apoptosis, Calb FLC, Mdm2 MdmX PPI, CSC inhib)
COCCCNCCOCCOc1ccc(Cl)cc1C(C)(C)C	MPTP inh 61.3 | MPTP counter inactive | MPTP abs DR 4.33 | MPTP counter DR inactive
CCN(c1ccccc1)S(=O)(=O)c1cc(C(=O)Nc2cccc(Cl)c2)ccc1F	MPTP inh 95 (no result: Beta apoptosis, CSC inhib) | MPTP counter 69
CCCNC(=O)C1(C)CCN(CCS(=O)(=O)c2ccc(C)cc2)C1 (stereo not given)	none (no result: Beta apoptosis, Calb FLC, Mdm2 MdmX PPI, CSC inhib)
Cc1cc(Cl)n2c(nc3cc(F)c(F)cc32)c1C#N	MPTP inh 95 (no result: Beta apoptosis, Mdm2 MdmX PPI, CSC inhib) | MPTP counter 91
COc1cc(C(=O)NC2CCCC(C)C2C)ccc1OCC(=O)N1CCOCC1 (stereo not given)	none (no result: Calb FLC)
O=C(Nc1ccccc1O)C(c1ccccc1)c1ccccc1	MPTP inh 83, Beta apoptosis 94 | MPTP counter 83
Cc1ccc(CNC(=O)CN(C)S(=O)(=O)c2ccc3c(c2)n(C)c(=O)c(=O)n3C)cc1	none
COc1cccc(CN(C)c2nc(-c3cccs3)nc3ccccc23)c1	none
CCOC(=O)C1(CCOc2ccccc2)CCN(Cc2cccc(OC)c2OC)CC1	MPTP inh 75 (no result: Beta apoptosis) | MPTP counter 33
COc1ccc(NC(=O)Nc2cccc(C(F)(F)F)c2)cn1	MPTP inh 100 | MPTP counter 90
Cc1ccc(C)c(NC(=O)c2ccccc2O)c1	none
O=C(Nc1ccc2c(c1)OCCO2)C(C1CC1)n1c(=O)c(-c2cc3ccccc3[nH]2)nc2ccccc21 (stereo not given)	none (no result: Beta apoptosis, Calb FLC, Mdm2 MdmX PPI, CSC inhib)
O=C(Nc1ccc2c(c1)OCCO2)C(c1ccnc2ccccc12)N1CCC(Cc2ccccc2)CC1 (stereo not given)	none (no result: Beta apoptosis, Calb FLC, Mdm2 MdmX PPI, CSC inhib)
CC(C)c1cc(Cn2c3ccccc3c(=O)n2C(C)Cn2cc(C3=CCCCC3)nn2)on1 (stereo not given)	none (no result: Beta apoptosis, Calb FLC, Mdm2 MdmX PPI, CSC inhib)
Cc1ccc(NCC(=O)Nc2c(C)n(C)n(-c3ccccc3)c2=O)cc1S(=O)(=O)N(C)C	none
COc1cc2ccccc2cc1C(=O)N(CCN(C)C)c1nc2c(C)cccc2s1	MPTP inh 68.7 | MPTP counter inactive | MPTP abs DR inactive | MPTP counter DR inactive
CC(O)CNCCCOc1cccc(Oc2ccccc2)c1 (stereo not given)	MPTP inh 60 | MPTP counter inactive | MPTP abs DR 13 | MPTP counter DR inactive
Cc1ccc2[nH]c3c(N4CCc5ccccc5C4)ncnc3c2c1	MPTP inh 105.6, Beta apoptosis 101.0 | MPTP counter 92.6
COc1ccc(-c2noc(CCC(=O)NCCCN3CCN(c4ccccc4F)CC3)n2)cc1	MPTP inh 55 | MPTP counter inactive | MPTP abs DR 8.8 | MPTP counter DR 20
Cc1ccc(C(=O)Nc2ccc(Cc3ccncc3)cc2)cc1[N+](=O)[O-]	MPTP inh 99 | MPTP counter 64
Cc1nc(NC(C)c2ccccc2)c2oc3ccccc3c2n1 (stereo not given)	MPTP inh 64.3 | MPTP counter 96.1
Cc1c(C(=O)N2CCOCC2)c(S(=O)(=O)Nc2ccccc2)c(C)n1C	none
CCN(CC)CCn1c2c(c(SCC(=O)Nc3nc(C)cs3)nc1=O)CCCC2	none
O=C(O)c1ccc(C(=O)C(=O)c2ccccc2)cc1	none (no result: CSC inhib)
O=C(NCCCl)Nc1ccc(Cl)c([N+](=O)[O-])c1	MPTP inh 81.1 | MPTP counter 92.8
CC(C)(C)C1c2[nH]c3ccccc3c2CCN1CCCn1cccn1 (stereo not given)	none
CCCCCCCCNc1ncnc2ccccc12	MPTP inh 103, Beta apoptosis 101, Calb FLC 76 | MPTP counter 87
CCOC(=O)N1CCC(N(C(=O)Nc2ccc(Cl)c(Cl)c2)C(C)CC)CC1 (stereo not given)	MPTP inh 80 | MPTP counter 95
Cc1ccc(OCCNC(=O)c2cc(C(=O)NCCOc3ccc(C)cc3)cc([N+](=O)[O-])c2)cc1	MPTP inh 74 | MPTP counter 83
COc1ccc(C(=O)Nc2ncccc2C)cc1S(=O)(=O)N1CCCc2ccccc21	none
Cc1ccc(C)c2c1cc(C)c1nnc(SCC(=O)N3CCCc4ccccc43)n12	none (no result: Beta apoptosis)
Cc1cccc2c1-c1sc(C(=O)Nc3cccc([N+](=O)[O-])c3C)cc1CO2	MPTP inh 75 | MPTP counter 68
CCc1c(C(=O)Nc2ccc(C)c(C)c2)[nH]c(C)c1C(C)=O	none
CCc1ccc(OCC(=O)NC(NC(=S)Nc2ccccc2C)C(Cl)(Cl)Cl)cc1 (stereo not given)	MPTP inh 80.6 | MPTP counter 86.6
COc1ccc(CNC(=O)c2cccc3c(-c4cccnc4)coc23)cc1OC	MPTP inh 99 (no result: Beta apoptosis, Calb FLC, Mdm2 MdmX PPI, CSC inhib) | MPTP counter 100
CSc1sc(-c2n[nH]c(=S)n2C)c2c1C=CCC2	none
O=C(Cc1ccc(Cl)cc1Cl)Nc1cccc(S(=O)(=O)Nc2ccccc2F)c1	MPTP inh 65.3 | MPTP counter 58.1
CC(=O)NCCNc1nc(NCC2CC2)nc2cc(-c3ccccc3)sc12	none (no result: Beta apoptosis, Calb FLC, Mdm2 MdmX PPI, CSC inhib)
O=S(=O)(c1ccc(Cl)cc1)N1CCN(C(=S)Nc2ccc(F)c(Cl)c2)CC1	MPTP inh 85 | MPTP counter 88
COc1ccc(C(C[N+](=O)[O-])c2c(C)cc3ccccn23)cc1 (stereo not given)	none
COc1ccc(NC(=O)Cn2nnc(-c3ccccc3NS(=O)(=O)c3ccccc3)n2)cc1	MPTP inh 77 | MPTP counter 75
COc1ccc(CNCC(O)COc2cccc3c2OC(C)(C)C3)cc1 (stereo not given)	MPTP inh 75 | MPTP counter 46
COc1ccc(-c2n[nH]c(C)c2-c2cscn2)c(O)c1	none
S=C(NCc1ccc(Cl)cc1)NC1CCN(Cc2ccccc2)CC1	MPTP inh 71 | MPTP counter 24
CCOC(=O)CNNC(=O)Nc1ccc(Cl)c(Cl)c1	MPTP inh 68.8 (no result: Beta apoptosis, CSC inhib) | MPTP counter 64.6
COc1ccccc1NC(=O)c1c(Nc2ccccc2F)sc(C(=O)Nc2cccc(Cl)c2)c1N	MPTP inh 78, CSC inhib 83 | MPTP counter 46

From PubChem
